Source: PubChem BioAssay (NCATS)
Values joined by “and” are separate entries in the source; they are usually repeats but may differ in a detail not shown here. Identical values can stand only once. Results filed as inconclusive are left out. More than one record can exist for a structure, and the calls need not agree. Active and inactive are the calls of the source. Unless noted, calls come from the whole dose curve; as a rule, active = well fitted curve in the direction sought with a large enough effect; inconclusive = small, poorly fitted or top-dose-only effect, or another doubt; inactive = no such curve, though single readings can be large; an effect the other way counts as inactive or inconclusive.

Key:
[1] = qHTS assay for measurement of the activity of small molecule inhibitors on Zika virus induced Caspase-3 activity in human iPSC derived neural progenitor cells (hNPCs) (AID 1224857); note: nearly all actives have a fitted effect of over 65% in size
Method in brief: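 Human iPSC-derived neural progenitor cells pretreated 1 hr with compounds, then infected with Zika virus (2 FFU/cell) for 6 hours at 37 C. Caspase-3/7 measured by Caspase-Glo luminescence; % inhibition calculated from induction scaled to uninfected (0%) and infected (100%) wells.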

[2] = qHTS assay for measurement of the activity of small molecule inhibitors on Zika virus induced Caspase-3 activity in human astrocytoma cells (AID 1224859)
Method in brief: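 SNB-19 astrocytoma cells, 250/well, pretreated 1 h with compounds, then Zika virus at 2 FFU/cell for 6 h at 37 C; Caspase-Glo 3/7 luminescence after 30 min; percent inhibition normalised to uninfected and infected controls.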

[3] = qHTS Screen of the MIPE 4.0 Collection Against Ewings Sarcoma (RDES) (AID 1259252); note: nearly all actives have a fitted effect of over 35% in size; note: potency is the fitted concentration of half-maximal effect
Method in brief: (§1)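 Viability screen: 48 h incubation at 37C, 95% humidity, 5% CO2 with serially titrated compound, followed by CellTiter-Glo readout.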

[4] = qHTS Screen of the MIPE 4.0 Collection Against Ewings Sarcoma (TC71) (AID 1259253); note: nearly all actives have a fitted effect of over 40% in size; note: potency is the fitted concentration of half-maximal effect
Method in brief: as §1

[5] = qHTS Screen of the MIPE 4.0 Collection Against Ewings Sarcoma (EW8) (AID 1259255); note: nearly all actives have a fitted effect of over 35% in size; note: potency is the fitted concentration of half-maximal effect
Method in brief: as §1

[6] = qHTS Screen of the MIPE 4.0 Collection Against Ewings Sarcoma (TC32) (AID 1259256); note: nearly all actives have a fitted effect of over 45% in size; note: potency is the fitted concentration of half-maximal effect
Method in brief: as §1

[7] = qHTS assay to identify small molecule inhibitors of chordoma cells - UCH-1 (AID 1259355); note: nearly all actives have a fitted effect of over 55% in size; note: potency is the fitted concentration of half-maximal effect; series mostly up to about 46 µM
Method in brief: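 Cells (800/well) were seeded and left overnight at 37 C, 5% CO2, then treated with drugs at 15 concentrations plus a combination mix of auranofin, camptothecin, doxorubicin, rubitecan and topotecan. Viability after 48hr was read by CellTiter-Glo luminescence.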

[8] = qHTS assay to identify small molecule inhibitors of chordoma cells - UCH-2 (AID 1259356); note: potency is the fitted concentration of half-maximal effect
[9] = NS1 protein of Zika virus - qHTS assay to identify small molecule inhibitors in human HEK 293 cells (AID 1347053); note: nearly all actives have a fitted effect of over 55% in size; note: potency is the fitted concentration of half-maximal effect
Method in brief: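 HEK 293 cells pretreated with compound for 1 h, then infected with ZIKV MR766 (MOI 0.5) for 24 h at 37 C. NS1 detected by TR-FRET with two anti-NS1 antibodies; normalized to uninfected (0%) and infected (100%) wells.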

[10] = P-glycoprotein substrates identified in KB-8-5-11 adenocarcinoma cell line, qHTS therapeutic library screen (AID 1346987); note: nearly all actives have a fitted effect of over 65% in size; note: potency is the fitted concentration of half-maximal effect
Method in brief: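 P-gp-mediated resistance screen: KB-8-5-11 cells treated 72 h with compounds in dose-response. CellTiter-Glo viability.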

[11] = Identifying Small Molecule Inhibitors of Pancreatic Cancer Stem Cells (Panc1, Adherent) (AID 1259362); details: viability; note: potency is the fitted concentration of half-maximal effect
Method in brief: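 Pre-formed 14-day tumor spheroids or adherent cells dosed and incubated 48 h, 37C, 5% CO2. Viability assessed by CellTiter-Glo.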

[12] = Natriuretic polypeptide receptor (hNpr1) antagonism - Pilot counterscreen GloSensor control cell line (AID 1347045; calls by dose curve; note: series mostly up to about 38 µM)
Method in brief: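 This counterscreen uses HEK293 cells expressing the GIP/pGS-40F cGMP biosensor. Compound-treated cells are challenged with 50 uM sodium nitroprusside, and the luciferase signal is compared before and after stimulation.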

[13] = molecular target: Atrial natriuretic peptide receptor 1 (Homo sapiens) (UniProt P16066); test: Natriuretic polypeptide receptor (hNpr1) antagonism - Pilot screen (AID 1347049; calls by dose curve;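 note: agonist-evoked cGMP luminescence read 20 min after hNppA addition; series mostly up to about 58 µM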)
Method in brief: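 HEK293 cells expressing hNpr1 and GloSensor cGMP luciferase, 1500/well, loaded with 2% GloSensor reagent 2 h, compound 30 min at room temperature; luminescence read before and 20 min after 0.1 nM hNppA stimulation.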

[14] = molecular target: Tyrosine-protein phosphatase non-receptor type substrate 1 (Homo sapiens) + Leukocyte surface antigen CD47 (Homo sapiens) (UniProt P78324+Q08722); test: CD47-SIRPalpha protein protein interaction - LANCE assay qHTS validation (AID 1347057; active = well fitted curve in the direction sought with a large enough effect in the signal ratio, with a control signal flat, not every such curve was filed as active; the % refers to the signal ratio; note: series mostly up to about 38 µM)
Method in brief: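 First, His-tagged CD47 and Eu-labelled anti-His antibody met the compound for 30 min; next, site-specifically biotinylated SIRPalpha was added for 30 min; finally streptavidin-APC was added before reading the TR-FRET ratio.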

[15] = Identifying Small Molecule Inhibitors of Pancreatic Cancer Stem Cells (SN12C, Adherent) (AID 1259358);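 note: potency is the fitted concentration of half-maximal effect; cell survival measured after 48 h of compound exposure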
Method in brief: (§2)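 Monolayer and spheroid cultures are compared. Spheroids form over 14 days in stem cell medium on hydrogel-coated low-attachment plates, then are exposed to compound for 48 h before CellTiter-Glo luminescence.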

[16] = Identifying Small Molecule Inhibitors of Pancreatic Cancer Stem Cells (Panc1, Spheroid) (AID 1259359); details: Panc1 spheroid cancer stem cell viability;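 note: potency is the fitted concentration of half-maximal effect; compound exposure lasted 48 h before reading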
Method in brief: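 Luminescent ATP readout (CellTiter-Glo) quantifies surviving cells after a 48 h drug incubation. Normalization uses DMSO wells as no inhibition and media-only wells as full inhibition; bortezomib served as positive control.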

[17] = Identifying Small Molecule Inhibitors of Pancreatic Cancer Stem Cells (A278, Adherent) (AID 1259361);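 note: viability read after 48 h compound exposure; nearly all actives have a fitted effect of over 35% in size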
Method in brief: as §2

[18] = Identifying Small Molecule Inhibitors of Pancreatic Cancer Stem Cells (SN12C, Spheroid) (AID 1259360); details: Potency: SN12C spheroid viability; note: potency is the fitted concentration of half-maximal effect
Method in brief: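 Spheroids grown 14 days in stem cell media on nonadherent hydrogel before screening; cells attached 4 h, then compound exposure 48 h at 37C, 5% CO2. CellTiter-Glo luminescence normalized to DMSO (no inhibition) and no-cell wells (full inhibition).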

Chain of Tyrosine-protein phosphatase non-receptor type substrate 1 (Homo sapiens) + Leukocyte surface antigen CD47 (Homo sapiens) (P78324 whole entry, looked up): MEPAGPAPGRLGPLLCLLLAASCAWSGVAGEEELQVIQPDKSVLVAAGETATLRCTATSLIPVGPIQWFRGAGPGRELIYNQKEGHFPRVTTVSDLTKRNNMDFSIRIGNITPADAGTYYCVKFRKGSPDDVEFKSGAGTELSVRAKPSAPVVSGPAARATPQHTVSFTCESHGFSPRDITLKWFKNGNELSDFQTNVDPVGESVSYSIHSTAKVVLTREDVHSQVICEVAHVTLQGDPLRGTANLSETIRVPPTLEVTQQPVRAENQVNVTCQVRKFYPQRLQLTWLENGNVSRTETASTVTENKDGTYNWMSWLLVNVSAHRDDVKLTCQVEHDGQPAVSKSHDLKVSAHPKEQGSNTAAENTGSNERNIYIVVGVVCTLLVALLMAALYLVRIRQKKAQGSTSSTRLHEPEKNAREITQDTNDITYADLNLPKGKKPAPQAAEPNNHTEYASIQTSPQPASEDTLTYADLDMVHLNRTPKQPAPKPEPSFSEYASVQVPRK
Chain of Tyrosine-protein phosphatase non-receptor type substrate 1 (Homo sapiens) + Leukocyte surface antigen CD47 (Homo sapiens) (Q08722 whole entry, looked up): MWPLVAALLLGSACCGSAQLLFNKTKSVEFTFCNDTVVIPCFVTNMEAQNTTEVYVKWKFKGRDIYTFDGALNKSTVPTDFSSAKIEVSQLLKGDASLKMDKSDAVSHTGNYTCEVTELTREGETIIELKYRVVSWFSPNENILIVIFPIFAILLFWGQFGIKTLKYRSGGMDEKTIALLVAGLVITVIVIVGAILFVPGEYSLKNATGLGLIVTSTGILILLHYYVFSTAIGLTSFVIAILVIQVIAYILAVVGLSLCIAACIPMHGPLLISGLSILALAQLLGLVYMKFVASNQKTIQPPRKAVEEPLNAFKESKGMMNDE
Chain of Atrial natriuretic peptide receptor 1 (Homo sapiens) (P16066 whole entry, looked up): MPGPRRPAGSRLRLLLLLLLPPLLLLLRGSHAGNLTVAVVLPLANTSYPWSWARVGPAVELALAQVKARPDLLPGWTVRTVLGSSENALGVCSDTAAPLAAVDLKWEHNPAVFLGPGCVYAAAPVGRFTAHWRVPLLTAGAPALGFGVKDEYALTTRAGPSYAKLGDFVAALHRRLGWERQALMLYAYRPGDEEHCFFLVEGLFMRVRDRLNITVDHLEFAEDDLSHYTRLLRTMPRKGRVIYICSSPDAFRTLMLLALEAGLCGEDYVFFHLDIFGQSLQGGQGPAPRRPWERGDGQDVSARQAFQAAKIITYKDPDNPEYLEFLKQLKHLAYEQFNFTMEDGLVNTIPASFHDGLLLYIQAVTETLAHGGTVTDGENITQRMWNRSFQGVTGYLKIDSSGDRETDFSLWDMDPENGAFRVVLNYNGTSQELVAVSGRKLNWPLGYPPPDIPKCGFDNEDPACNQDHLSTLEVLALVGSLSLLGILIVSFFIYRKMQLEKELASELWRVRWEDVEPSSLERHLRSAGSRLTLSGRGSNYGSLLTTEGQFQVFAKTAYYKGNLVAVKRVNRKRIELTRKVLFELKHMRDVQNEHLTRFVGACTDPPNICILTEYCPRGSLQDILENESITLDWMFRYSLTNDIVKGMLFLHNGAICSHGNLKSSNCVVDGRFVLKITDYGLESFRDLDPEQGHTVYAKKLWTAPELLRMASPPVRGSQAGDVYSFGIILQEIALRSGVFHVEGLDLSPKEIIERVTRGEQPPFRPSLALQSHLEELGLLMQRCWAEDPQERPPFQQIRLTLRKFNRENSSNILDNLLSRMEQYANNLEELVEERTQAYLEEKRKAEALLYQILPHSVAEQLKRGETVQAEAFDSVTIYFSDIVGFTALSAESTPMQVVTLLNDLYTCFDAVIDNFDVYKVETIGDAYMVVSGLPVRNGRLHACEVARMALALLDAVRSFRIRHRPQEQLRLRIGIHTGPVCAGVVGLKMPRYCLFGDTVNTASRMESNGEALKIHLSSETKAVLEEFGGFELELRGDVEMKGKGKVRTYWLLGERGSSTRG

CCn1cc(C(=O)O)c(=O)c2cc(F)c(N3CCNCC3)cc21
inactive: Potency [1] | Potency [2] | Potency [3] | Potency [4] | Potency [5] | Potency [6] | Potency [7] | Potency [8] | Potency [9]

O[C@@H](CNC[C@H](O)[C@H]1CCc2cc(F)ccc2O1)[C@@H]1CCc2cc(F)ccc2O1
active: Potency [3] 23.5 µM | Potency [4] 20.9 µM | Potency [5] 20.9 µM | Potency [6] 23.5 µM | Potency [10] 20.9 µM
inactive: Potency [1] | Potency [2]

CCC(=O)O[C@]1(C(=O)SCF)[C@H](C)C[C@H]2[C@@H]3C[C@H](F)C4=CC(=O)C=C[C@]4(C)[C@@]3(F)[C@@H](O)C[C@@]21C
active: Potency [3] 16.6 µM
inactive: Potency [1] | Potency [2] | Potency [4] | Potency [5] | Potency [6] | Potency [7] | Potency [8] | Potency [9]

CCOc1cc(N)c(Cl)cc1C(=O)NCC1CN(Cc2ccc(F)cc2)CCO1 (centres undefined)
inactive: Potency [1] | Potency [2] | Potency [3] | Potency [4] | Potency [5] | Potency [6] | Potency [8] | Potency [10] | Potency [9]

Oc1c(Cl)cc(Cl)c2cccnc12
inactive: Potency [1] | Potency [2]
active: Potency [3] 13.2 µM | Potency [4] 10.5 µM | Potency [5] 8.33 µM | Potency [6] 7.43 µM | Potency [8] 23.1 µM | Potency [10] 1.46 µM

COc1cc2nc(N3CCCN(C)CC3)nc(NC3CCN(Cc4ccccc4)CC3)c2cc1OC
inactive: Potency [1] | Potency [2] | Potency [12] | Potency [13] | outcome [14]
active: Potency [3] 8.33 µM | Potency [4] 10.5 µM | Potency [5] 7.43 µM | Potency [6] 5.26 µM | Potency [11] 2.35 µM

O=C(NCC1CN(c2ccc(N3CCOCC3=O)cc2)C(=O)O1)c1ccc(Cl)s1 (centres undefined)
inactive: Potency [1] | Potency [2] | Potency [3] | Potency [4] | Potency [5] | Potency [6] | Potency [10] | Potency [9]

Cc1oc(=O)oc1CN1CCN(c2cc3c(cc2F)c(=O)c(C(=O)O)c2n3C(C)S2)CC1 (centres undefined)
inactive: Potency [1] | Potency [2] | Potency [3] | Potency [4] | Potency [5] | Potency [8] | Potency [9]

CNS(=O)(=O)CCc1ccc2[nH]cc(C3CCN(C)CC3)c2c1
inactive: Potency [1] | Potency [2] | Potency [10] | Potency [9] | outcome [14]
active: Potency [3] 0.372 µM | Potency [4] 0.235 µM | Potency [5] 2.64 µM | Potency [6] 1.48 µM

COCCCOc1cc(C[C@@H](C[C@H](N)[C@@H](O)C[C@H](C(=O)NCC(C)(C)C(N)=O)C(C)C)C(C)C)ccc1OC
inactive: Potency [1] | Potency [2] | Potency [3] | Potency [4] | Potency [5] | Potency [6] | Potency [10] | Potency [9]

O=C(O)CSCC(=O)NC1CCSC1=O (centres undefined)
inactive: Potency [1] | Potency [2] | Potency [3] | Potency [4] | Potency [5] | Potency [6] | Potency [10] | Potency [9]

Nc1ccc(S(=O)(=O)Nc2ccccn2)cc1
inactive: Potency [1] | Potency [2] | Potency [3] | Potency [4] | Potency [5] | Potency [6] | Potency [8] | Potency [9]

COc1cc([C@@H]2c3cc4c(cc3[C@H](O)[C@H]3COC(=O)[C@H]23)OCO4)cc(OC)c1OC
active: Potency [7] 0.0079 µM | Potency [15] 0.0187 µM | Potency [16] 0.0021 µM | IC50 (viability decrease) [17] 0.0148 µM | Potency [10] 130 nM and 11.8 nM
inactive: Potency [1] | Potency [2] | Potency [3] | Potency [4] | Potency [5] | Potency [8] | Potency [9]

COc1ccc2cc3[n+](cc2c1OC)CCc1cc2c(cc1-3)OCO2
active: Potency [3] 8.33 µM | Potency [4] 5.9 µM | Potency [5] 11.8 µM | Potency [6] 7.43 µM
inactive: Potency [1] | Potency [2] | Potency [7] | Potency [8] | Potency [9]

C1CCC(C(CC2CCCCN2)C2CCCCC2)CC1 (centres undefined)
inactive: Potency [1]
active: Potency [3] 23.5 µM | Potency [4] 13.2 µM | Potency [5] 13.2 µM | Potency [6] 16.6 µM | Potency [7] 31.6 µM | Potency [10] 5.17 µM and 16.6 µM | Potency [9] 10 µM and 11.8 µM

CCc1cc(C(N)=S)ccn1
inactive: Potency [1] | Potency [3] | Potency [5] | Potency [7] | Potency [8] | Potency [10] | Potency [9]
active: Potency [4] 20.9 µM

CC(C)OC(=O)C(C(=O)OC(C)C)=C1SC=CS1
inactive: Potency [2] | Potency [3] | Potency [4] | Potency [5] | Potency [6] | Potency [7] | Potency [8] | Potency [10] | Potency [9]

OC(Cn1cncn1)(Cn1cncn1)c1ccc(F)cc1F
inactive: Potency [1] | Potency [3] | Potency [4] | Potency [5] | Potency [6] | Potency [7] | Potency [8] | Potency [9]

CC(C)C[C@H](NC(=O)[C@H](CCc1ccccc1)NC(=O)CN1CCOCC1)C(=O)N[C@@H](Cc1ccccc1)C(=O)N[C@@H](CC(C)C)C(=O)[C@@]1(C)CO1
inactive: Potency [1]
active: Potency [3] 0.0187 µM | Potency [4] 0.0372 µM | Potency [5] 0.0132 µM | Potency [6] 0.0148 µM | Potency [15] 0.0372 µM | Potency [18] 0.0372 µM | IC50 (viability decrease) [17] 0.0023 µM | Potency [11] 0.0264 µM | Potency [10] 9.2 µM | Potency [9] 118 nM

Nc1nc(F)nc2c1ncn2[C@@H]1O[C@H](CO)[C@@H](O)[C@@H]1O
inactive: Potency [2] | Potency [7] | Potency [8]
active: Potency [3] 0.59 µM | Potency [4] 0.372 µM | Potency [5] 0.469 µM | Potency [6] 1.32 µM
inactive and 662 nM (active): Potency [10]
inactive and 2.09 µM (active): Potency [9]

CC[C@H](C)C(=O)O[C@H]1C[C@@H](C)C=C2C=C[C@H](C)[C@H](CC[C@@H]3C[C@@H](O)CC(=O)O3)[C@H]21
inactive: Potency [1] | Potency [2] | Potency [8] | Potency [9]
active: Potency [3] 18.7 µM | Potency [4] 14.8 µM | Potency [6] 7.43 µM

CC(=O)[C@H]1CC[C@H]2[C@@H]3CC=C4C[C@@H](O)CC[C@]4(C)[C@H]3CC[C@]12C
inactive: Potency [1] | Potency [3] | Potency [4] | Potency [5] | Potency [6] | Potency [8] | Potency [10] | Potency [9]
